Results reported in PubChem BioAssay AID651601 (Sanford-Burnham Center for Chemical Genomics, 2012).
Calls of active or inactive are those of the source.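 The calls were made as follows: active = CXCR6 mean IC50 below 15 µM, and neither CCR6 nor CXCR5 mean IC50 under five times that; inactive = the rest.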

target: C-C chemokine receptor type 6 (Homo sapiens) (UniProt P51684); experiment: antagonist selectivity across CCR6, CXCR5 and CXCR6 – cell-based, CHO-K1 PathHunter beta-arrestin, luminescence, selectivity assay for CXCR6 antagonist project, profiling panel (AID 651601); conditions: antagonist mode, mean of runs
Sequence (P51684 whole entry, looked up): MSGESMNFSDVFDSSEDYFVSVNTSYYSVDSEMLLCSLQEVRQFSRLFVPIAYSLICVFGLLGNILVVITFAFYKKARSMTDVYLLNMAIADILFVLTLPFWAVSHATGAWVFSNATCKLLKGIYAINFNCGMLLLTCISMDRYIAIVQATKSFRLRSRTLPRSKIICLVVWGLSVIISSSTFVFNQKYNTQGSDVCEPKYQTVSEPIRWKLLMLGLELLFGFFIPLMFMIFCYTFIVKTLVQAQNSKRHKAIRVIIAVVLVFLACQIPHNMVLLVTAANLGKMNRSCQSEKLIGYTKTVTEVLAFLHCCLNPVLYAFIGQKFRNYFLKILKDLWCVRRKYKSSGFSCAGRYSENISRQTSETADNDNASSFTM

outcome, inactive:
O=C(CN1C2CCCC1CC(NC(=O)c1ccccc1)C2)Nc1ccccc1C(F)(F)F (stereo unspecified)
O=C(CN1C2CCCC1CC(NC(=O)c1ccccc1)C2)Nc1ccccc1 (stereo unspecified)
CN(C)c1ccc(NC(=O)CN2C3CCCC2CC(NC(=O)c2ccccc2)C3)cc1 (stereo unspecified)
COc1cccc(C(=O)NC2CC3CCCC(C2)N3CC(=O)Nc2ccccc2C(F)(F)F)c1 (stereo unspecified)
COc1cccc(C(=O)NC2CC3CCCC(C2)N3CC(=O)Nc2ccc(N(C)C)cc2)c1 (stereo unspecified)
COc1cc(C(=O)NC2CC3CCCC(C2)N3CC(=O)Nc2ccccc2)cc(OC)c1OC (stereo unspecified)
